The text below walks through data of PubChem BioAssay.

A short description of assay [1]: optical density shifts of acrAB sulA E. coli – strain DRC41, OD650, 48 h, E. coli filamentation inducer project, primary screen (AID 1152).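 Also: E. coli MC1000 strain DRC41 lacking acrAB efflux pump and sulA.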 As to conditions: higher = more signal, called active from +8 up or from −8 down.
Assay [2] is described as follows: probe aLefty1 binding on compound microarray – biochemical, small-molecule microarray, 635/667 nm fluorescence, primary screen (AID 1153).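 Also: score merges spot fluorescence with signal-to-noise ratio from the scanned slide images.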 The following applies: higher = more signal.
A short description of assay [3]: plasmodial surface anion channel blockers, osmotic lysis – cell-based, P. falciparum Indochina, OD700, 1 h, primary screen (AID 1154). The following applies: P. falciparum Indochina infected RBC osmotic lysis, higher = more signal, called active from +8 up or from −8 down.
Assay [4] can be described thus: plasmodial surface anion channel blockers, osmotic lysis – cell-based, P. falciparum Indochina, OD700, 2 h, primary screen (AID 1155).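 Also: lysis reports solute entry through the parasite surface anion channel PSAC.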 As to conditions: P. falciparum Indochina infected erythrocytes, higher = more signal, called active from +8 up or from −8 down.
Assay [5] in a line: changes in parasitized red cell lysis, either direction – P. falciparum Indochina, OD700, 3 h, PSAC antagonist project, primary screen (AID 1156). As to conditions: P. falciparum-infected erythrocytes, osmotic lysis, higher = more signal, called active from +8 up or from −8 down.
The nature of assay [6]: plasmodial surface anion channel blockers, osmotic lysis – cell-based, P. falciparum Indochina, OD700, 18 h, primary screen (AID 1157). As to conditions: P. falciparum Indochina infected erythrocytes, osmotic lysis OD700, 18 h; higher = more signal, called active from +8 up or from −8 down.
Assay [7] is described as follows: S6 kinase pathway phospho-S6 level changes – cell-based, A549, cytoblot, luminescence, serum-stimulated, primary screen (AID 1158).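 Also: serum-stimulated A549 lung adenocarcinoma cells; signal is phosphorylated S6 detected by cytoblot immunostaining with HRP secondary.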 As to conditions: 5 h, higher = more signal.
Assay [8] has as its target NADPH oxidase 2 (Homo sapiens) (UniProt P04839). In words: compounds shifting NOX2 Amplex Red fluorescence – cell-based, HEK293-NOX2, PMA-stimulated, NOX inhibitor project, primary screen (AID 1159). Also: test concentration not given here. The following applies: 45 min, higher = more signal, called active from +8 up or from −8 down.
Assay [9] addresses NADPH oxidase 4 (Homo sapiens) (UniProt Q9NPH5). Kind of assay: compounds shifting NOX4 Amplex Red fluorescence – cell-based, HEK293-NOX4, tetracycline-induced, NOX inhibitor project, primary screen (AID 1160). The following applies: HEK293-NOX4, Amplex Red H2O2 fluorescence, 45 min; higher = more signal, called active from +8 up or from −8 down.
For assay [10], the target named is NADPH oxidase 5 (Homo sapiens) (UniProt Q96PH1). In words: compounds shifting NOX5 Amplex Red fluorescence – cell-based, HEK293-NOX5, NOX inhibitor project, primary screen (AID 1161). As to conditions: HEK293-NOX5, ionomycin, 45 min, higher = more signal.
The nature of assay [11]: compound effects on lung adenocarcinoma cell viability – A549, calcein-AM fluorescence, 48 h, basal, profiling panel (AID 1162). Also: test concentration not given here. As to conditions: higher = more signal.
Assay [12] is described as follows: compound effects on differentiated 3T3-L1 adipocyte viability – cell-based, 3T3-L1 adipocytes, calcein-AM fluorescence, 48 h, basal, profiling panel (AID 1163). Also: test concentration not given here. As to conditions: 3T3-L1 adipocytes viability, higher = more signal.
Assay [13] can be described thus: compound effects on hepatocellular carcinoma cell viability – HepG2, calcein-AM fluorescence, 48 h, basal, profiling panel (AID 1164). Also: test concentration not given here. As to conditions: higher = more signal.
Assay [14] can be described thus: compound effects on multiple myeloma cell viability – MM1S, calcein-AM fluorescence, 48 h, basal, profiling panel (AID 1165). Also: test concentration not given here. As to conditions: higher = more signal.
The nature of assay [15]: calcein-AM signal in unstimulated myeloma cells – cell-based, calcein-AM fluorescence, 48 h, PK04 Diversity Set, profiling panel (AID 1166).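 Also: cells grown under basal conditions without added stimulus; test concentration not given here.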 The following applies: RPMI8226 myeloma viability, higher = more signal.
Assay [16] can be described thus: JC-1 mitochondrial signal, unstimulated HepG2 cells – cell-based, JC-1 fluorescence, 24 h, 100 nL compound, profiling panel (AID 1167). Also: test concentration not given here. As to conditions: HepG2 mitochondrial potential, higher = more signal.
A short description of assay [17]: JC-1 mitochondrial signal, unstimulated adipocytes – cell-based, JC-1 fluorescence, 3T3-L1 adipocytes, 24 h, 100 nL compound, profiling panel (AID 1168). Also: test concentration not given here. As to conditions: JC-1 mitochondrial fluorescence, higher = more signal, called active from +8 up or from −8 down.
Assay [18] in a line: JC-1 mitochondrial signal, unstimulated myeloma cells – cell-based, JC-1 fluorescence, RPMI8226, 24 h, 100 nL compound, profiling panel (AID 1169). Also: test concentration not given here. As to conditions: JC-1 mitochondrial potential fluorescence, higher = more signal.
Assay [19] in a line: JC-1 mitochondrial signal, unstimulated MM1S myeloma – cell-based, JC-1 fluorescence, 24 h, 100 nL compound, profiling panel (AID 1170). Also: test concentration not given here. As to conditions: MM1S mitochondrial potential, higher = more signal.
Assay [20] can be described thus: resazurin metabolic signal in A549 cells – cell-based, resazurin fluorescence, 24 h, PK04 Diversity Set, profiling panel (AID 1171). Also: test concentration not given here. The following applies: A549 viability, higher = more signal, called active from +8 up or from −8 down. (The colour change of resazurin is a common sign of viable cells or microbes.)

The structures appear in SMILES notation. The source made the active and inactive calls.

Sequence of NADPH oxidase 2 (Homo sapiens) (P04839 whole entry, looked up): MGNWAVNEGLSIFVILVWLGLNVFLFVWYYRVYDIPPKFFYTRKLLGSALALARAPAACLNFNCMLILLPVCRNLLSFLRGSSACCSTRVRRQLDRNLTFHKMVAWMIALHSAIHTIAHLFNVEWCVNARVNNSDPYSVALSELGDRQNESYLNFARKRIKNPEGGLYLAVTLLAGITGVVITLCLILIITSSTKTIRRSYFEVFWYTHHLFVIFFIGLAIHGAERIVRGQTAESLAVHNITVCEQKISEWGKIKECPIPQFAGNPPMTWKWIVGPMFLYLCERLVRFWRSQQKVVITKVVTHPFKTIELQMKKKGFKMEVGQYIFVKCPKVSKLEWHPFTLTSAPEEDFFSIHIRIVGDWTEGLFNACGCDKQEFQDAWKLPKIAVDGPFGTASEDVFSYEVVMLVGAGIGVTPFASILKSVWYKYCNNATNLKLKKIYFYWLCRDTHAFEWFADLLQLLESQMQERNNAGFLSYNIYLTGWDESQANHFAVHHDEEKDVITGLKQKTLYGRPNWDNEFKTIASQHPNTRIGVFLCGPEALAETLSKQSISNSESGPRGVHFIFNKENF
Sequence of NADPH oxidase 5 (Homo sapiens) (Q96PH1 whole entry, looked up): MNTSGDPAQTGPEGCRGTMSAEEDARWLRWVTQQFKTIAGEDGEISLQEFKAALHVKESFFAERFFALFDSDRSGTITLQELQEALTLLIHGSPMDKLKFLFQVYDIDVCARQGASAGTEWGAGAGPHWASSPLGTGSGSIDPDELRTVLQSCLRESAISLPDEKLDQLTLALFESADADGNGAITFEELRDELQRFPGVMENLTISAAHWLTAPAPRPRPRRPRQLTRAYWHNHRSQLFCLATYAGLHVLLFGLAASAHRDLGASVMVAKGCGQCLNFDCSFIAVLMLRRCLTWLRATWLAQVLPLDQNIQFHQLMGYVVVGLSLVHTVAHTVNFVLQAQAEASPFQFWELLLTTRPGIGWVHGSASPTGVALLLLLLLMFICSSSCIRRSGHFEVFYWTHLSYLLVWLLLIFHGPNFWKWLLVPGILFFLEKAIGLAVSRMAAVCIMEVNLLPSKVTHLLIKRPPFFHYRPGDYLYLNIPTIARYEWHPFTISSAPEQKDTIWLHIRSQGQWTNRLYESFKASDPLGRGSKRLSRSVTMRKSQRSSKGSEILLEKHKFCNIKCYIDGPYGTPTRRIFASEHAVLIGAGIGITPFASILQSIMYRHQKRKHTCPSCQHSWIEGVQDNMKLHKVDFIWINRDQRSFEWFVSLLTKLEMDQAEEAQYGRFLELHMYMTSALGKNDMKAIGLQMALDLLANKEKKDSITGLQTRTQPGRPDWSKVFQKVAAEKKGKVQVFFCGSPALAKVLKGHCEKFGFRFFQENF
Sequence of NADPH oxidase 4 (Homo sapiens) (Q9NPH5 whole entry, looked up): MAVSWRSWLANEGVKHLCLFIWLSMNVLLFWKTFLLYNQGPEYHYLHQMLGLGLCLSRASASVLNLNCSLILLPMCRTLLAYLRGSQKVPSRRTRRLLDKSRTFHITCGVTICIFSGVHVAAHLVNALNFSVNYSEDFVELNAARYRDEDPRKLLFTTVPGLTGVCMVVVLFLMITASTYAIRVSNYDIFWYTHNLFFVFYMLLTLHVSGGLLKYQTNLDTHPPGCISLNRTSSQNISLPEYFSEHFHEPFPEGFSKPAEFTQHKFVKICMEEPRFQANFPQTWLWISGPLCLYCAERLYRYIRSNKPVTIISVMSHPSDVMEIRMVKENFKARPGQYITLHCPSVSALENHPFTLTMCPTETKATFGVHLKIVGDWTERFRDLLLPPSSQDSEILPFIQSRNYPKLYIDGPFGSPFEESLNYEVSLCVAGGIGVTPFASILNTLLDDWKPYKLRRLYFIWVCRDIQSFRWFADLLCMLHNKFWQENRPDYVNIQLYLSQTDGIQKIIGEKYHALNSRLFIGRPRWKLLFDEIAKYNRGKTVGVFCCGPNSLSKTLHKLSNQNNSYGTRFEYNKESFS

Take `CCCC=C(CCC)[C@@H](NC(=O)c1ccccc1)c1ccccc1`: the z-score is -0.845 (inactive) in [1]; 1.37 (inactive) in [3]; 0.894 (inactive) in assay [4]; 0.131 (inactive) in [5]; 0.812 (inactive) in assay [6]; 0.316 in [7]. Besides, the z-score in assay [8] was -0.523 (inactive); in assay [9], 0.304 (inactive); in assay [10], 0.895; in assay [11], -0.956; in [12] it was -0.551; in assay [13] it was 0.46. Besides, the z-score was -0.0621 in [14]; -0.246 in assay [15]; -3.04 in assay [16]; 0.177 (inactive) in assay [17]; -0.017 in [18]; -1.49 in assay [19]. Further, the z-score in assay [20] was 0.215 (inactive). The composite z-score in assay [2] was found to be 0.221.

Regarding `CC(C)[Si](OCC[C@H]1O[C@]2(C(=O)N(Cc3ccccc3)c3ccccc32)[C@@H](C)[C@@H]1[Si](C)(C)O)(C(C)C)C(C)C`, the z-score in assay [1] is 0.65 (inactive); in [3], 0.914 (inactive); in assay [4] it was 0.799 (inactive); in [5], 0.226 (inactive); in assay [6], 0.403 (inactive); in assay [7], 0.158. Further, the z-score in [8] was 0.999 (inactive); in assay [9], -0.328 (inactive); in [10], 0.523; in assay [11] it was -0.287; in [12] it was 1.13; in assay [13], 0.35. The z-score was -0.64 in assay [14]; -1.31 in [15]; 0.444 in assay [16]; 0.578 (inactive) in assay [17]; -0.82 in assay [18]; -1.51 in [19]. The z-score in assay [20] was -1.46 (inactive). The molecule also returned a composite z-score in [2] of -0.193.

With `CO[C@@H]1COC(=O)CC=C[C@@H](C)[C@H](OC)COC(=O)CC=C[C@H]1C`, the z-score in [1] is 0.356 (inactive); in assay [3], -0.611 (inactive); in assay [4], -0.163 (inactive); in assay [5] it was -0.335 (inactive); in assay [6] it was -0.0143 (inactive); in assay [7] it was 0.711. Besides, the z-score is -0.49 (inactive) in [8]; 0.276 (inactive) in assay [9]; 0.586 in assay [10]; 0.275 in assay [11]; 0.793 in assay [12]; 1.14 in assay [13]. Further, the z-score was -1.03 in assay [14]; 0.834 in [15]; 0.692 in assay [16]; 0.502 (inactive) in assay [17]; -0.793 in [18]; 1.21 in assay [19]. Also, the z-score in [20] was 0.756 (inactive). This molecule came in with a composite z-score in [2] of -0.257.

For the molecule `Cc1ccc(S[C@]2(C(=O)NCCN3CCOCC3)CC(=O)N(C3Cc4ccccc4C3)[C@@H]2c2ccc(CO)cc2I)cc1`, the z-score in assay [1] was 1.86 (inactive); in assay [3], 6.65 (inactive); in assay [4] it was -0.0443 (inactive); in [5] it was 0.591 (inactive); in assay [6], -0.926 (inactive); in assay [7], 1.22. In addition, the z-score in [8] was 2.05 (inactive); in [9], -1.59 (inactive); in [10], 1.33; in [11], 1.47; in assay [12] it was 1.33; in assay [13], -0.0794. The z-score in [14] is -3.23; in [15], -1.84; in [16] it was 0.899; in assay [17] it was -0.211 (inactive); in assay [18] it was -0.993; in assay [19] it was -1.02. For the same molecule, the z-score in assay [20] was 0.842 (inactive). In [2], this molecule returned a composite z-score of 0.392.

On to `CO[C@@H]1COC(=O)[C@H](C)NC(=O)CC=C[C@@H](C)[C@H](OC)COC(=O)[C@H](C)NC(=O)CC=C[C@H]1C`, for which the z-score is 1.02 (inactive) in assay [1]; 0.174 (inactive) in assay [3]; 0.551 (inactive) in assay [4]; 0.0076 (inactive) in [5]; 0.108 (inactive) in [6]; 0.298 in assay [7]. The z-score in assay [8] is 0.319 (inactive); in assay [9], 0.114 (inactive); in [10] it was 0.976; in assay [11], 1.2; in assay [12], -0.0006; in [13], 1.01. In addition, the z-score in assay [14] is 0.419; in [15] it was 0.973; in assay [16] it was 0.51; in assay [17] it was 1.44 (inactive); in assay [18], -1.04; in assay [19], 1.95. The z-score in assay [20] was 0.787 (inactive). The same molecule displayed a composite z-score in assay [2] of -0.0984.

For the molecule `COc1ccc([Si](C)(C)[C@H]2[C@H](CC(=O)N(CCO)Cc3ccccc3)O[C@@]3(C(=O)N(C)c4ccccc43)[C@@H]2C)cc1`, the z-score in assay [1] is 1.28 (inactive); in [3], 9.01 (active); in assay [4], 0.781 (inactive); in assay [5] it was -1.12 (inactive); in assay [6], -0.698 (inactive); in assay [7], 0.342. In addition, the z-score is -0.246 (inactive) in [8]; 0.129 (inactive) in [9]; -2.43 in assay [10]; -0.836 in assay [11]; 0.899 in assay [12]; -1.12 in assay [13]. Further, the z-score in assay [14] is -1.84; in assay [15], -3.42; in [16] it was -0.433; in assay [17] it was 0.505 (inactive); in assay [18] it was -0.965; in assay [19], -0.176. Besides, in assay [20], the z-score is 0.221 (inactive). Moreover, the composite z-score in assay [2] came to 0.106.

For the molecule `C=CC[C@]1(C(N)=O)N=C(c2ccc(OCCCO)cc2)O[C@H]1c1ccccc1CN=[N+]=[N-]`, the z-score in assay [1] was 2.19 (inactive); in assay [3], 23.9 (active); in assay [4] it was 6.58 (inactive); in assay [5], -0.294 (inactive); in [6] it was 0.837 (inactive); in [7], 1.73. Further, the z-score in [8] is -2.02 (inactive); in assay [9], -0.202 (inactive); in assay [10], 0.568; in assay [11] it was 0.919; in assay [12], 2.24; in assay [13] it was -0.509. Besides, the z-score was -0.562 in assay [14]; -1.37 in assay [15]; 2.69 in assay [16]; -0.436 (inactive) in [17]; -0.434 in assay [18]; 0.501 in [19]. The z-score in assay [20] was 0.01 (inactive). In [2], this molecule had a composite z-score of -0.007.

On to `CCOC(=O)C1=CC[C@@H](c2ccc(-c3ccc(OCc4ccccc4)cc3)c(OC)c2)N(S(=O)(=O)c2ccc(C)cc2)[C@H]1c1ccccc1`, for which the z-score in [1] was -0.0232 (inactive); in assay [3] it was 2.67 (inactive); in assay [4], 1.86 (inactive); in [5] it was 0.487 (inactive); in [6], 1.22 (inactive); in assay [7] it was -0.533. The z-score was 1.31 (inactive) in assay [8]; 0.643 (inactive) in [9]; 0.429 in [10]; -0.603 in assay [11]; -0.416 in [12]; 0.418 in assay [13]. Moreover, the z-score was -1.23 in [14]; -0.119 in assay [15]; 4.16 in assay [16]; 0.51 (inactive) in assay [17]; -0.161 in [18]; -1.54 in assay [19]. Further, in assay [20], the z-score was 0.751 (inactive). In assay [2], this molecule registered a composite z-score of 0.404.

Regarding `CCN1C(C)=C(C(=O)OC)[C@@H](c2ccccc2)N2C(=O)[C@@]3(C(=O)OC)O[C@@]12[C@@H]1C(=O)N(C)C(=O)[C@@H]13`, the z-score in [1] is -0.871 (inactive); in assay [3], 0.339 (inactive); in assay [4] it was -1.13 (inactive); in assay [5] it was 0.0125 (inactive); in assay [6], -1.65 (inactive); in assay [7], 0.629. In addition, the z-score in assay [8] is 1.52 (inactive); in assay [9], -1.65 (inactive); in [10], -0.267; in [11], 0.0516; in assay [12], 0.59; in assay [13] it was -0.616. In addition, the z-score was -1.51 in assay [14]; 0.68 in [15]; 0.684 in assay [16]; 1.15 (inactive) in [17]; 0.644 in assay [18]; -0.196 in assay [19]. Moreover, the z-score in [20] was 0.363 (inactive). This molecule also showed a composite z-score in assay [2] of -0.0954.
